High-throughput results: PubChem, National Center for Advancing Translational Sciences (NCATS)
IL-1B inflam inh: qHTS for Inhibitors of Inflammasome Signaling: IL-1-beta AlphaLISA Primary Screen; THP-1 LPS/ATP IL-1B secretion, AlphaLISA, 16 h; hits give low values; activity change, % at 57.5 µM; 4.7% of 360,000 active; AID 743279, 2014; in the data active = activity change below about -50%; inconclusive = mostly about -30% to -49%
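THP-1 cells pretreated 1 hr with compounds (up to 57.5 uM final), then stimulated with LPS (250 ng/mL final) plus ATP (1.25 mM final); secreted IL-1B measured by AlphaLISA after 16 hr, decreased signal indicating inhibition.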
DT40 TDP1 no CPT: qHTS for Inhibitors of human tyrosyl-DNA phosphodiesterase 1 (TDP1): qHTS in cells in absence of CPT. Potency, µM (doses to about 46.2 µM), without a hit: at the top dose activity change, negative = growth inhibition, most hits filed as inhibitors. DT40 Tdp1-/- hTDP1 cells, no CPT, ATP luminescence, 48 h. 15% of 420,000 active; also: potency is read from the fitted curve at half-maximal effect; nearly all actives have a fitted effect of over 55% in size
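Luminescent ATP content (CellTiter-Glo) served as the growth readout. Knockout chicken DT40 cells expressing human TDP1 were exposed to compounds without camptothecin for a minimum 48 hr at 37 °C.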
HT1080 IDH1KD tx: qHTS for induction of synthetic lethality in tumor cells producing 2HG: qHTS for the HT-1080-IDH1KD cell line; AID 686971, 2013; Potency, µM (top dose mostly 46.1 µM), without a hit: at the highest dose activity, negative = toxicity, actives largely listed as cytotoxic; HT-1080 IDH1 knockdown viability, ATP luminescence, 48 h; 2% of 360,000 active;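 also: potency is read from the fitted curve at half-maximal effect; 0% = DMSO wells and -100% = cell-free medium wells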
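Assay cells: HT-1080 with IDH1 knockdown, 750 per well, RPMI/5% FBS. Exposure: 48 h at 37 °C following 2 h pre-incubation. Read: CellTiter-Glo luminescence; fitted concentration-response, curve class assigned.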
HT1080NT lethal: qHTS for induction of synthetic lethality in tumor cells producing 2HG: qHTS for the HT-1080-NT fibrosarcoma cell line; Potency, µM (series often up to 46.1 µM), for inactives: top-dose activity, negative = less viability, usual class: cytotoxic; 1.6% of 360,000 active; HT-1080-NT fibrosarcoma viability, CellTiter-Glo ATP luminescence, 48 h;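 also: NT is the 2HG producing partner of a matched IDH1 knockdown line; potency is read from the fitted curve at half-maximal effect; 0% = DMSO-treated cells and -100% = media-only wells without cells; nearly all actives have a fitted effect of over 55% in size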
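Viability of the 2HG-overproducing fibrosarcoma line after 48 hours of compound exposure at 37 degrees C was determined by luminescence with CellTiter-Glo, and concentration-effect curves were then fitted and categorized.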
TDP1 cell CPT: qHTS for Inhibitors of human tyrosyl-DNA phosphodiesterase 1 (TDP1): qHTS in cells in presence of CPT; chicken DT40 Tdp1-/-;hTDP1 cells + 20 nM CPT, ATP luminescence, 48 h; Potency, µM (series often up to 46.2 µM), inactives show top-dose activity change, negative = growth inhibition, actives largely listed as inhibitors; 12% of 420,000 active; also: potency is read from the fitted curve at half-maximal effect; nearly all actives have a fitted effect of over 55% in size
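Chicken DT40 Tdp1-/- cells complemented with human TDP1, 400 cells/well, exposed to compounds plus 20 nM camptothecin for at least 48 h at 37 C; viability read as ATP content by CellTiter-Glo luminescence.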
* hit, by the source's call; i = inactive; ? = inconclusive; . = no result shown; [ ] = another dose, or the depositor's remark. In the library only some 19% were active in any assay of this set; here they are far more common. Unless noted, calls follow the shape of the dose curve; as a rule, active = well fitted curve in the direction sought with a large enough effect; inconclusive = small, poorly fitted or top-dose-only effect, or another doubt; inactive = no such curve, though single readings can be large; an effect the other way counts as inactive or inconclusive. Unless noted, % is scaled to controls: 0 for no effect and ±100 for the full control effect.

SMILES | IL-1B inflam inh | DT40 TDP1 no CPT | HT1080 IDH1KD tx | HT1080NT lethal | TDP1 cell CPT
COc1ccc(-c2ccc3c(c2)S(=O)(=O)c2cccc(C(=O)O)c2C3=O)cc1OC | 21 | 12% | 0% | 0% | -5%
Cc1nc2ccccc2n1C1CCN(CC(=O)Nc2ccccc2Br)CC1 | -51* | 13µM* | ? | ? | ?
CCCN1CNc2c(c(=O)[nH]c(=O)n2CCc2ccc(OC)c(OC)c2)C1 | . | -9% | 26% | 11% | 4%
COc1ccc(OC)c(NC(=O)CCc2c(C)nc3c(c(C)nn3C(C)(C)C)c2C)c1 | . | 16µM* | . | . | ?
O=C(Cc1c(C(=O)O)[nH]c2ccc(Cl)cc12)Nc1ccc2c(c1)OCCO2 | 11 | -6% | 21% | 0% | 14%
CCN(CC)CCNc1nc(-n2nc(C)cc2C)nc2sc3c(c12)CC(C)(C)OC3 | -25 | 10µM* | ? | ? | ?
CN(C(=O)c1ccc(OC2CCN(S(=O)(=O)N(C)C)CC2)cc1)C1CCCCC1 | 18 | ? | 6% | -1% | 21µM*
CCOc1cc(CNc2ccc(N3CCOCC3)cc2)cc(Br)c1OCC | ? | 16µM* | ? | -18% | ?
CCN(CC)CCCNC(=O)c1ccc(Cn2c(=O)[nH]c3cc(OC)c(OC)cc3c2=O)cc1 | . | -13% | . | . | -10%
CCc1ccc(-n2c(=O)c3ccc(C(=O)NCCc4ccccc4)cc3n(CC(N)=O)c2=O)cc1 | 13 | 21µM* | 14% | 11% | ?
Cc1ccc(S(=O)(=O)NCCc2nnc3ccc(SCc4ccccc4F)nn23)cc1 | . | 21µM* | . | . | 18µM*
CCc1nc2c(OCCc3cccc(OC)c3)cccn2c1N(C)C(=O)c1ccc(OC)cc1 | -29 | ? | -5% | 0% | ?
COc1ccc(S(=O)(=O)N(CC(=O)NCCSc2ccccc2)c2ccc(C)cc2)cc1 | . | 13µM* | . | . | 18µM*
Cc1ccc(C(=O)c2cc(C)sc2NC(=O)CN2CCN(C(=O)c3ccco3)CC2)cc1 | -69* | 18µM* | ? | ? | ?
Cn1c(=O)oc2ccccc2c1=O | 7 | -11% | -5% | -8% | 1%
CC(C)CNc1nc(SCC(=O)Nc2ccccc2)nc(N2CCOCC2)n1 | 7 | ? | 2% | -1% | ?
COc1cc(-c2nnc(NC(=O)CCS(=O)(=O)c3ccccc3)o2)cc(OC)c1OC | -55* | 15µM* | ? | 21µM* | 16µM*
CCCCn1c(=O)n(C)c(=O)c2c(C(F)(F)F)cc(-c3ccncc3)nc21 | 26 | 11µM* | -6% | -1% | 18µM*
CN(C)CCCN(C(=O)c1cccs1)c1nc2ccc(F)cc2s1 | . | ? | . | . | 16µM*
COc1cc(=O)n2c(c1C(=O)NCc1nonc1C)CCN(C(=O)c1cccc(C)c1C)CC2 | . | -23% | . | . | 4%
C=CCn1c(CCC(=O)Nc2ccc(C)c(Cl)c2)nnc1SCC(=O)Nc1ccccc1C | -1 | ? | -19% | -13% | ?
O=C(NCCCc1ccccc1)c1cccc(S(=O)(=O)N2CCOCC2)c1 | 17 | -20% | 3% | 3% | 0%
O=C(Nc1ccc(N2CCN(C(=O)c3ccco3)CC2)cc1)C(c1ccccc1)c1ccccc1 | 10 | 16µM* | -5% | -1% | 21µM*
O=C(N/N=C/c1cccc(Oc2ccccc2)c1)c1cccc(Br)c1 | 6 | 21µM* | -29% | -18% | ?
CCc1nnc2c3ccccc3nc(N3CCN(c4cc(C)ccc4C)CC3)n12 | . | 1.3µM* | . | . | ?
COc1cc(C)ccc1OCCSc1nc2ccc(NC(C)=O)cc2s1 | . | 21µM* | . | . | ?
